“And” between values parts separate entries of the source, which are not always exact repeats. Equal values may be shown once. The campaign covered roughly 260,000 compounds. About 1,300 (0.5%) were called active.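 Rule for the calls: active = percent inhibition above 40 after rounding to a whole number; inactive = the rest.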 Many of the other results were omitted from the sample, so actives are more common in it than they were. A structure can be active in one record and inactive in another.

The target of this assay is Prostaglandin E2 receptor EP2 subtype (Homo sapiens) (UniProt P43116). The assay can be described thus: human EP2 receptor antagonists, primary screen, TR-FRET cAMP, C6 glioma cells (AID 1422).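 Note: rat C6 glioma host cells with rolipram phosphodiesterase inhibitor present; the protocol text gives 20 µM as final concentration.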 The following applies: C6 glioma cells expressing human EP2, cAMP TR-FRET; at 25 µM; stronger effect = higher value; cells stimulated with saturating PGE2.
Prostaglandin E2 receptor EP2 subtype (Homo sapiens), sequence (P43116 whole entry, looked up): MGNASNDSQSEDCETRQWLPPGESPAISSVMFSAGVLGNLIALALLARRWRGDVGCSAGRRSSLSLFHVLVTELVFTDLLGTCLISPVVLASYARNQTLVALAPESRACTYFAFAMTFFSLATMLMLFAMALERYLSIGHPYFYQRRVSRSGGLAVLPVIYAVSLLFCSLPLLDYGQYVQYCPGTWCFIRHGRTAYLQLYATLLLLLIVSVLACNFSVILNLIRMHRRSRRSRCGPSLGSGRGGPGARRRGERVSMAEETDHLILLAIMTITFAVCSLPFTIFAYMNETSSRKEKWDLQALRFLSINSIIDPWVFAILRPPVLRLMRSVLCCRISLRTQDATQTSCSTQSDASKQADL
As a reminder, the inhibition is the drop in the measured response relative to a control, in per cent. For `COc1ccc(C2(NC(=O)c3noc(C)c3Cn3cccn3)CCCCC2)cc1`, the inhibition is 7.45% (inactive).
The value for `COc1ccc2[nH]c(=O)c(CN(CCCN(C)C)C(=S)Nc3ccccc3)cc2c1` was 9.95% (inactive).
The value for `COC(=O)c1ccccc1NC(=O)CSc1nnc2c(C)cc3cc4c(cc3n12)OCCO4` was 7.88% (inactive); that for `Cc1nn(C)cc1S(=O)(=O)N(Cc1ccncc1)C1CC1` was 7.77% (inactive).
Turning to `CCCC(NC(=O)c1csc(C(C)=O)c1)c1ccc2c(c1)OCCO2` (configuration not stated), the inhibition was 9.91% (inactive).
The value for `Cc1cc2ccccc2n1CCC(=O)O` was 7.85% (inactive).
The value for `COc1ccc(CNC(=O)CCSc2nc(-c3ccco3)cc(C(F)(F)F)n2)cc1` was 9.17% (inactive); that for `COc1ccc2[nH]c(=O)c(CN(Cc3cccnc3)S(=O)(=O)c3ccccc3F)cc2c1` was 45.8% (active).
Then `CCc1ccc2nc3sc(C(=O)OC)c(N)c3cc2c1`, with 11.6% (inactive).
Turning to `COc1ccc(Cc2nnc(NC(=O)Cc3ccc(Cl)cc3)s2)cc1OC`, the inhibition is 9.47% (inactive).
In the case of `CCn1cc(C(=O)N2CCC(n3c(C)nc4sc(C)c(C)c4c3=O)CC2)cn1`, the inhibition was -0.97% (inactive).
Regarding `Cc1nnc(NC(=O)CN2CCN(C3CCCCC3)CC2)s1`, the inhibition was 13.3% (inactive).
For `CC(=O)C(C)n1c(CN2CCC(C)CC2)nc2c1c(=O)n(C)c(=O)n2C` (configuration not stated), the inhibition was 7.13% (inactive).
The value for `CCCC(c1nnnn1C1CCCCC1)N1CCN(c2ccccc2)CC1` (configuration not stated) was 5.51% (inactive).
Turning to `CCOC(=O)c1cnc2c(c(C)nn2CC)c1Cl`, the inhibition is 4.46% (inactive).
Then `CC(C)(C)NCC[C@@H](O)c1cc(C(F)(F)F)nc2c(C(F)(F)F)cccc12`, with 48.9% (active).
Regarding `Cc1cc2ccccc2n1CCNC(=O)COc1ccc2ccccc2c1`, the inhibition is 73.2% (active).
With `N#CSc1ccc(N2CCCCC2)cc1`, the inhibition is 6.1% (inactive).
The value for `O=C(NC1CCN(Cc2ccccc2)CC1)c1c(F)cccc1F` was 2.64% (inactive).
The value for `NC1(C(=O)OCc2ccccc2)CCCC1` was 42.6% (active); that for `Cc1ccccc1NC(=S)Nc1cccc([N+](=O)[O-])c1` was 10.2% (inactive).
Turning to `Cc1nn(CC(=O)Nc2cccc3ncccc23)c(=O)c2ccccc12`, the inhibition was 6.79% (inactive).
For the molecule `CCN1/C(=C/c2ccc3ccc(C)cc3[n+]2CC)Sc2ccccc21`, the inhibition is 49.2% (active).
`NC(N)=N/N=C/c1ccc(OCc2ccc(Cl)cc2Cl)cc1`: the inhibition was 97.3% (active).
For the molecule `CC(Sc1nnc(-c2cccnc2)n1-c1ccccc1)C(=O)Nc1ccc(N)cc1` (configuration not stated), the inhibition was 14.6% (inactive).
Consider `Cn1c(=O)c2cc(S(=O)(=O)NC3(c4ccccc4F)CC3)ccc2n(C)c1=O`, for which the inhibition was 10.9% (inactive).
Take `Cc1cccc(C(=O)O)c1C[C@@H]1NCC[C@@H]2c3ccccc3N[C@@H]12`: the inhibition was 46% (active).
With `Cc1ccc2nc(-c3ccc(SCC(=O)Nc4cc(C)on4)nc3)[nH]c2c1`, the inhibition is 64.2% (active) and 20.1% (inactive).
In the case of `CCOc1cc(-c2cc(-c3ccc(OC)cc3)nc(N)c2C#N)ccc1O`, the inhibition is 13.6% (inactive) and 5.97% (inactive).
For `CCOc1cc(-c2c(C#N)c(N)nc(-c3ccccc3)c2CC)ccc1O`, the inhibition was 42.1% (active).
In the case of `C=CCn1c(NC)nc2c1c(=O)n(C)c(=O)n2C`, the inhibition is 7.03% (inactive).
As for `O=C(NCc1noc(-c2ccccc2)n1)c1cc(-c2ccccn2)n[nH]1`, the inhibition was 4.63% (inactive).
Consider `CC(=O)Nc1ccc(-c2csc(NC=C3C(=O)OC(C)(C)OC3=O)n2)cc1`, for which the inhibition is 2.63% (inactive).
The value for `COc1ccc2[nH]c3ccc(OC)cc3c2c1` was 6.17% (inactive); that for `COc1ccc(CNc2sc3c(c2C(=O)Nc2ccccc2OC)CCC3)cc1` was 8.59% (inactive).
As to `O=C(c1ccc([N+](=O)[O-])cc1)[C@@H](Br)[C@@H](Br)c1ccnc2ccccc12`, the inhibition is 99.4% (active).
As to `CC(=O)Nc1ccc(S(=O)(=O)Nc2nc(-c3ccc(C(C)(C)C)cc3)cs2)cc1`, the inhibition is 4.4% (inactive).
For the molecule `COCC(=O)Nc1cc(C)on1`, the inhibition was 7.17% (inactive).
On to `O=C(COC(=O)c1cccs1)Nc1ccccc1Cl`, for which the inhibition is 5.7% (inactive).
As to `Cc1ccc(C2C3=C(Nc4[nH]n(-c5ccccc5)c(=O)c42)c2ccccc2C3=O)cc1` (configuration not stated), the inhibition was 10.2% (inactive).
Then `O=C(O)c1c(Br)c(Br)c(Br)c(Br)c1C1c2ccc(O)cc2Oc2cc(O)ccc21`, with 46.5% (active); and `Cc1ccc(N2CCCC2=O)cc1S(=O)(=O)NC1CCCNC1=O` (configuration not stated), with 5.07% (inactive).
The value for `CCCc1[nH]nc2c1C(c1c(C)nn(-c3ccccc3)c1Cl)C(C#N)=C(N)O2` (configuration not stated) was 25.4% (inactive); that for `COc1ccc(C2(C(=O)NCCn3nc(-c4cccs4)ccc3=O)CC2)cc1` was 4.83% (inactive); that for `CCOC(=O)CNC(=O)CSc1nnnn1-c1cc(C)ccc1C` was -1.57% (inactive).
With `Cn1c(=O)c2c([nH]c(=O)n2Cc2cccc3ccccc23)n(C)c1=O`, the inhibition is 11.4% (inactive).
Take `CCOc1ccc(-n2nnnc2SCC(=O)Nc2ccc(C)c(NC(=O)CC)c2)cc1`: the inhibition is 10.6% (inactive).
As to `O=C1c2cccc3cc(Br)cc(c23)C(=O)N1Nc1ccccc1`, the inhibition is 7.35% (inactive).
For `O=[N+]([O-])c1cc(Br)c(O)c(/C=N/Nc2nc3ccccc3s2)c1`, the inhibition was 77% (active).
Take `COc1ccccc1N=C1Sc2nc3cc4c(cc3cc2CN1CC1CCCO1)OCO4` (configuration not stated): the inhibition is 9.09% (inactive).
With `Clc1ccc(Nc2ncnc3c2nnn3Cc2ccccc2)cc1`, the inhibition was 7.31% (inactive).
In the case of `COc1cc(/C=N/Nc2nc3ccccc3s2)ccc1O`, the inhibition was 16.7% (inactive).
Consider `Cc1cc(C)cc(NC(=O)CSc2nc3c(c(=O)n(C)c(=O)n3C)n2C(C)C)c1`, for which the inhibition is 5.34% (inactive).
`Cc1ccc(-n2ccc(=O)c(C(=O)O)n2)cc1`: the inhibition is 11.4% (inactive).
With `COc1ccc2[nH]c(=S)cc(C)c2c1`, the inhibition was 7.37% (inactive).
On to `Cc1ccc(C(=O)C2=C(O)C(=O)N(Cc3ccccc3)C2c2ccncc2)o1` (configuration not stated), for which the inhibition is 17.6% (inactive).
In the case of `O=C1c2cccc3cccc(c23)C(=O)N1c1ccc(N2C(=O)c3cccc4cccc(c34)C2=O)cc1`, the inhibition is 9.96% (inactive).

The record behind these values is PubChem BioAssay AID1422 (Emory University Molecular Libraries Screening Center, 2008).
